High-throughput results from PubChem BioAssay.
ER stress death – protection against thapsigargin ER stress killing – CSM14.1 cells, ATP luminescence, primary screen | CSM14.1 thapsigargin ER stress survival | relative survival (cellular ATP), % at 15 µg/mL (by protocol) | actives 0.33% (n = 48,000);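 active means survival measured by cellular ATP above 50% at 15 µg/ml in the first screen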;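 further: cell death triggered by about 15 µM thapsigargin; ATP read 24 h after thapsigargin was added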
Of the large screens only hits and unclear results are named; the others gave an inactive call. Many of the other results were omitted from the sample, so hits are more common in it than they were.

O=[N+]([O-])c1cccc(CNCCc2cccc(Cl)c2)c1	none
COC(=O)c1[nH]cnc1C(=O)Nc1ccc(Br)cc1C(=O)c1ccccc1	none
COc1ccc(CN2CCN(C(=O)COc3ccc(Cl)cc3)CC2)cc1OCc1ccccc1	ER stress death 69
COc1ccc(Br)cc1CN1CCN(C(=O)COc2ccc(Cl)cc2)CC1	none
Cc1ccc(-n2c(/C=C/c3ccc(O)c(O)c3)nc3ccccc3c2=O)cc1	none
